The panel holds about 79,000 compounds, 15% with a hit somewhere; the sample as a whole holds those more often. A number with no mark means an inactive call. The source made the active and inactive calls. Rule as the data show it: active = growth inhibition above about 70%; inactive = the rest.

The values below come from PubChem BioAssay (NCI).

Assay [1] in a line: NCI Yeast Anticancer Drug Screen. Data for the rad50 strain (AID 155).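 Also: 0% = growth of vehicle-only cultures of the same strain.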 Particulars: S. cerevisiae rad50 strain growth inhibition; at 50.0 µM; stronger effect = higher value. In a few lines: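 Compounds were tested on a yeast strain with an engineered DNA damage repair alteration; the reported value is growth inhibition normalised to vehicle treatment.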
Assay [2] in a line: NCI Yeast Anticancer Drug Screen. Data for the mec2-1 strain (AID 157). Particulars: S. cerevisiae mec2-1 strain, at 50.0 µM, stronger effect = higher value. The method in brief:
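Vehicle-treated cultures served as reference for growth inhibition of compound-exposed mec2-1 yeast.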

The nature of assay [3]: NCI Yeast Anticancer Drug Screen. Data for the sgs1 mgt1 strain (AID 161).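 Also: 0% = growth of cultures given vehicle only.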 Particulars: S. cerevisiae sgs1 mgt1 strain, at 50.0 µM, stronger effect = higher value. In a few lines: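 Mutant yeast exposed to compound; growth scored against vehicle-only wells.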
Assay [4] is described as follows: NCI Yeast Anticancer Drug Screen. Data for the cln2 rad14 strain (AID 165).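 Also: 0% = growth equal to vehicle treated cultures.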 The settings on record: S. cerevisiae cln2 rad14 strain, at 50.0 µM, stronger effect = higher value. In a few lines:
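Each compound was tested on cln2 rad14 yeast. Inhibition of growth was calculated against vehicle-exposed controls.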

Assay [5] is described as follows: NCI Yeast Anticancer Drug Screen. Data for the bub3 strain (AID 167). The settings on record: S. cerevisiae bub3 mutant strain, at 50.0 µM, stronger effect = higher value. In a few lines: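 Growth of a checkpoint-deficient yeast mutant is measured after compound exposure. Values represent inhibition relative to vehicle.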
A short description of assay [6]: NCI Yeast Anticancer Drug Screen. Data for the mlh1 rad18 strain (AID 175). The settings on record: S. cerevisiae mlh1 rad18 strain growth inhibition; at 50.0 µM; stronger effect = higher value. In a few lines: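 Vehicle-treated cultures served as the reference for growth inhibition in a yeast strain carrying DNA damage repair alterations exposed to each compound.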

In the case of `O=COCCO`, the growth inhibition is -12.6% in assay [1]; -5.6% in assay [2]; 7.6% in assay [3]; -9.85% in assay [4]; 1.75% in assay [5]; -9.1% in assay [6].

Regarding `CC12CCC3=C(CCc4cc(O)ccc43)C1CCC2=O` (configuration not stated), the growth inhibition in assay [1] is -4.8%; in assay [2] it was 9.75%; in assay [3], 5.8%; in assay [4], -34.5%; in assay [5], -7.95%; in assay [6], 4.4%.

As to `S=C(SCc1c(Cl)cccc1Cl)N1CCSCC1`, the growth inhibition in assay [1] is -13.9%; in assay [2], -14.2%; in assay [3], 23.1%; in assay [4] it was -6.85%; in assay [5], 53%; in assay [6], 0.6%.

For `c1ccc(-c2ccc3c4ccccc4ccn23)cc1`, the growth inhibition in assay [1] is 9.2%; in assay [2], -4.1%; in assay [3] it was 8.9%; in assay [4], 17.7%; in assay [5], 12.7%; in assay [6], 23.9%.

For the compound `NC(=O)CCP(=O)(CCC(N)=O)CCC(N)=O`, the growth inhibition was 3.8% in assay [1]; -2.3% in assay [2]; 1.2% in assay [3]; 0.8% in assay [4]; -2.95% in assay [5]; 2.4% in assay [6].

In the case of `O=CN(Cc1ccccc1)Cc1ccccc1`, the growth inhibition is 5.15% in assay [1]; 8.2% in assay [2]; 3.65% in assay [3]; 0.95% in assay [4]; -3.8% in assay [5]; -12.6% in assay [6].

`CN(C)c1cc[n+](-c2c([O-])c3ccccc3n(-c3ccccc3)c2=O)cc1`: the growth inhibition in assay [1] is 20.1%; in assay [2] it was 6.1%; in assay [3], 14.2%; in assay [4] it was 12.7%; in assay [5] it was 4.8%; in assay [6] it was 21%.

On to `O=[N+]([O-])c1ccc(S(=O)(=O)SC(F)(F)F)cc1`, for which the growth inhibition was 14.7% in assay [1]; 3.85% in assay [2]; -1% in assay [3]; -47.1% in assay [4]; -3.25% in assay [5]; 11.3% in assay [6].

Turning to `[Cl][Cu][Cl].c1ccc2c(c1)Sc1ccccc1[N+]2=c1ccc2nc3ccccc3sc-2c1`, the growth inhibition in assay [1] was 26.1%; in assay [2], 45.8%; in assay [3] it was 29.8%; in assay [4], 2.7%; in assay [5], 29.9%; in assay [6], 35%.

With `c1ccc(CNn2nnc3ccccc32)cc1`, the growth inhibition in assay [1] is 16.6%; in assay [2] it was -14.4%; in assay [3] it was 7.25%; in assay [4], 3.15%; in assay [5], -2.95%; in assay [6], 21.9%.

As for `COC(=O)CCc1ccc(CCC(=O)OC)cc1`, the growth inhibition in assay [1] is -14.8%; in assay [2], -37.1%; in assay [3], -1.5%; in assay [4] it was 4.2%; in assay [5] it was -11.2%; in assay [6] it was 9.7%.

As for `CCCCCCCCCCCC(=O)N/N=C(\c1ccccc1)c1ccc(Cl)cc1`, the growth inhibition in assay [1] is 91.5% (active); in assay [2], 88.2% (active); in assay [3] it was 93.5% (active); in assay [4], 86.9% (active); in assay [5], 76.5% (active); in assay [6], 91.3% (active).

Take `CC(/C=C/c1ccccc1)=N\O`: the growth inhibition in assay [1] was 9.4%; in assay [2] it was 7.2%; in assay [3], -1.4%; in assay [4] it was 28.8%; in assay [5], 3.45%; in assay [6], 1.95%.

For `COc1ccc2c(c1)CCC(OS(=O)(=O)CC13CCC(CC1=O)C3(C)C)C2=O` (configuration not stated), the growth inhibition in assay [1] was -9.15%; in assay [2], 5%; in assay [3], -15.2%; in assay [4], -10.7%; in assay [5], -21.9%; in assay [6], -0.45%.

Consider `CC(=O)OC1CC23CCC(=O)C2(CC3)C1` (configuration not stated), for which the growth inhibition in assay [1] is 19.9%; in assay [2], -5.8%; in assay [3] it was 1.85%; in assay [4] it was -30.1%; in assay [5], 8.3%; in assay [6], -11%.

In the case of `O=c1[nH]c(-c2ccccc2N=NN2CCCCC2)nc2ccccc12`, the growth inhibition in assay [1] is -4.05%; in assay [2] it was -2.35%; in assay [3], -2.6%; in assay [4], -11.8%; in assay [5] it was -4.45%; in assay [6], 1.8%.

In the case of `CC(C)CC(NC(=O)c1ccccc1C(=O)O)C(N)=O` (configuration not stated), the growth inhibition in assay [1] was -6.7%; in assay [2], 3.5%; in assay [3] it was 6.65%; in assay [4] it was -0.15%; in assay [5], 6.2%; in assay [6], -19%.

Turning to `O=C(Nc1ccccc1)Nc1ccc(-c2ccccc2)cc1`, the growth inhibition was 13.7% in assay [1]; 14.1% in assay [2]; 13.1% in assay [3]; 5.7% in assay [4]; 37.6% in assay [5]; 3.5% in assay [6].

Consider `OC(CCCN1CCN2CCc3[nH]c4ccccc4c3C2C1)c1ccc(F)cc1` (configuration not stated), for which the growth inhibition is 23.9% in assay [1]; -1.8% in assay [2]; 13.7% in assay [3]; 14.3% in assay [4]; 1.3% in assay [5]; 10.8% in assay [6].

Regarding `Cc1ccc2c(c1)c(C)c(C)c(=O)n2C`, the growth inhibition in assay [1] is 21.2%; in assay [2] it was -8.7%; in assay [3], -1.5%; in assay [4] it was 13.2%; in assay [5] it was 1.9%; in assay [6], 10.1%.

Turning to `O=C(CN1C(=O)c2ccccc2C1=O)NCCO`, the growth inhibition was -26.8% in assay [1]; -29.1% in assay [2]; -11.8% in assay [3]; -11.7% in assay [4]; -29.1% in assay [5]; -17.2% in assay [6].

With `CCCCCCC1N(C(C#N)c2ccccc2)CCCN1C(C#N)c1ccccc1` (configuration not stated), the growth inhibition was 19.8% in assay [1]; 14.2% in assay [2]; 16.6% in assay [3]; 7.6% in assay [4]; 2.4% in assay [5]; 36.4% in assay [6].
